In article PMC5540273 (PLoS ONE, 2017):

Legend:
Settings in all cases: concentration: 1 μM, replicates: in singlicate; n = 1
GRK1 = system: GRK1
GRK2 = system: T1, GRK2
T1 construct: gene ADRBK1

GRK3 = system: T2, GRK3
T2 construct: gene ADRBK2

GRK4 = system: GRK4
GRK7 = system: GRK7
GSK3A = system: GSK3A
GSK3B = system: GSK3B
HASPIN = system: T3, HASPIN
T3 construct: gene GSG2

HCK = system: HCK
HIPK1 = system: HIPK1
HIPK2 = system: HIPK2
HIPK3 = system: HIPK3
HIPK4 = system: HIPK4
HPK1 = system: HPK1
HUNK = system: HUNK
ICK = system: ICK
IGF1R = system: IGF1R
IKK-alpha = system: T4, IKK-alpha
T4 construct: gene CHUK

IKK-beta = system: T5, IKK-beta
T5 construct: gene IKBKB

IKK-epsilon = system: T6, IKK-epsilon
T6 construct: gene IKBKE
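Further: KINOMEscan kinase panel screen.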

| Compound | %Inh (GRK1) | %Inh (GRK2) | %Inh (GRK3) | %Inh (GRK4) | %Inh (GRK7) | %Inh (GSK3A) | %Inh (GSK3B) | %Inh (HASPIN) | %Inh (HCK) | %Inh (HIPK1) | %Inh (HIPK2) | %Inh (HIPK3) | %Inh (HIPK4) | %Inh (HPK1) | %Inh (HUNK) | %Inh (ICK) | %Inh (IGF1R) | %Inh (IKK-alpha) | %Inh (IKK-beta) | %Inh (IKK-epsilon) |
| --- | --- | --- | --- | --- | --- | --- | --- | --- | --- | --- | --- | --- | --- | --- | --- | --- | --- | --- | --- | --- |
| CCc1nc(-c2cccc(N(C)S(=O)(=O)c3ccccc3)c2)c(-c2ccnc(Nc3ccc(N4CCN(C(C)=O)CC4)nc3)n2)s1 [GSK1645895] | 0% | 0% | 0% | 0% | 0% | 11% | 20% | 0% | 0% | 1% | 0% | 17% | 0% | 35% | 0% | 13% | 0% | 0% | 1% | 39% |
| N#Cc1ccc(Oc2ccc(Nc3ncnc4cc[nH]c34)cc2Cl)cc1 | 27% | 0% | 7% | 12% | 14% | 19% | 0% | 0% | 21% | 32% | 32% | 10% | 4% | 0% | 1% | 0% | 0% | 2% | 17% | 12% |
| FC(F)(F)c1ccc(-c2cc(-c3c[nH]nc3-c3ccccn3)ccn2)cc1 [GW599550] | 0% | 0% | 33% | 14% | 4% | 19% | 0% | 14% | 0% | 0% | 0% | 21% | 0% | 26% | 0% | 0% | 28% | 0% | 0% | 47% |
| COC(=O)c1c(-c2ccccc2)c2cc(Cl)ccc2c(=O)n1Cc1ccc(S(C)(=O)=O)cc1 | 0% | 0% | 15% | 12% | 15% | 0% | 0% | 27% | 14% | 14% | 24% | 0% | 0% | 0% | 0% | 32% | 0% | 0% | 0% | 0% |
| COc1ccc(NC(=O)Nc2ccc(C)c(-c3ccc(C(=O)Nc4ccncc4)cc3)c2)cc1 [GSK1398475] | 0% | 0% | 11% | 0% | 0% | 15% | 7% | 0% | 0% | 0% | 0% | 4% | 0% | 47% | 7% | 0% | 0% | 0% | 0% | 0% |
| CC(C)(C)OC(=O)NC1CCCN(c2cc(-c3ccc4c(N)n[nH]c4c3)nc(N)n2)C1 (centres unmarked) [GSK2286096] | 0% | 0% | 0% | 0% | 0% | 0% | 11% | 1% | 0% | 0% | 0% | 12% | 0% | 26% | 5% | 7% | 0% | 0% | 0% | 12% |
| CC(C)(C)c1ccc(-n2cnc3c(N)ncnc32)cc1 [SKF-97263] | 3% | 0% | 0% | 24% | 0% | 31% | 4% | 64% | 13% | 19% | 0% | 6% | 0% | 60% | 14% | 17% | 11% | 0% | 7% | 19% |
